{"source": "the supplement of paper PMC7801607"}
{"test_system": "Plasmodium berghei ANKA liver stage in HepG2-A16-CD81", "assay": "% inhibition of liver stage parasite viability (luciferase); higher = more inhibition", "conditions": "5 µM; 48 h", "procedure": "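Single-concentration screen of the MMV Pandemic Response Box. P. falciparum NF54 asexual blood stages: pLDH assay, 72 h at 37 °C, 2 and 20 µM, n=2. Stage IV/V gametocytes (NF54): luciferase reporter (NF54-Pfs16-GFP-Luc, 48 h), ATP bioluminescence (24 h) and PrestoBlue (48 h) at 1 and 5 µM, n=1. P. berghei liver stage (luciferase in HepG2-A16-CD81, 48 h post infection) at 5 µM, n=4. All normalised to DMSO and kill controls as % inhibition.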", "units": {"% inhibition of liver stage parasite viability": "%"}}
{"compound": "C[N+]1(C)CCCC(OC(=O)C(O)(c2ccccc2)c2ccccc2)C1", "note": "(stereo not drawn)", "% inhibition of liver stage parasite viability": 34}
{"compound": "COC(=O)Nc1nc2ccccc2[nH]1", "% inhibition of liver stage parasite viability": 30.8}
{"compound": "COc1ccccc1CN[C@H]1C2CCN(CC2)[C@H]1C(c1ccccc1)c1ccccc1", "% inhibition of liver stage parasite viability": 17.8}
{"compound": "CCN1CCN(Cc2nc3ccc([N+](=O)[O-])cc3c(=O)n2-c2ccccc2F)CC1", "% inhibition of liver stage parasite viability": 14.3}
{"compound": "CCCCc1ccc(C(=O)O)nc1", "% inhibition of liver stage parasite viability": 19.3}
{"compound": "C[C@H]1CC[C@]2(NC1)O[C@H]1C[C@H]3[C@@H]4CC[C@H]5C[C@@H](O)CC[C@]5(C)[C@H]4CC[C@]3(C)[C@H]1[C@@H]2C", "% inhibition of liver stage parasite viability": 32}
{"compound": "NC1(C(=O)O)CCP(=O)(O)CC1", "note": "(stereo not drawn)", "% inhibition of liver stage parasite viability": 19.9}
{"compound": "COc1cc(C(C)(C)CCCC(C)C)cc(OC)c1OC", "% inhibition of liver stage parasite viability": 21}
{"compound": "Nc1c(C(=O)NCc2ccco2)c2nc3ccccc3nc2n1CCN1CCCCC1", "% inhibition of liver stage parasite viability": 28.4}
{"compound": "CN1C(=O)C(c2ccccc2)C(=O)N(c2ccccc2)c2cc(C(F)(F)F)ccc21", "note": "(stereo not drawn)", "% inhibition of liver stage parasite viability": 7.89}
{"compound": "C[C@@]1(O)[C@H](O)[C@@H](CO)O[C@H]1n1ccc2c(N)ncnc21", "% inhibition of liver stage parasite viability": 12.7}
{"compound": "CC(C)Oc1cccc(NC(=O)c2ccccc2C(F)(F)F)c1", "% inhibition of liver stage parasite viability": 23.7}
{"compound": "O=C(NC12CC3CC(CC(C3)C1)C2)c1cc2ccccc2[nH]1", "% inhibition of liver stage parasite viability": 11.7}
